Compound activity from PubChem BioAssay.
Akt phos inh: inhibitors of Akt phosphorylation | activity change, % for hits at 50 µM | Neuro2A IGF-stimulated pAkt S473 HTRF, 20 min; active compounds read low | actives 0.32% (n = 360,000); in the data active = activity change below about -80%; inconclusive = mostly about -51% to -80%; note: % is set by controls: 0 for no effect and ±100 for the full control effect
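Single-point screen (50 µM final compound) in Neuro2A cells stimulated 20 min with 6 nM IGF at 37 deg C. After lysis, Ser473-phosphorylated Akt read by HTRF (ex 330 nm, em 615/665 nm) as the 665/615 ratio.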
gsp agonist: activates gsp, the McCune-Albright syndrome mutation; gsp mutant cells, cAMP HTRF, 30 min; Potency, µM (doses to about 76.9 µM), inactives show at the highest dose activation (cAMP increase), hits mostly activators; actives 0.13% (n = 340,000); AID 624287; active = well fitted activation curve with a large enough effect; inconclusive = small, poorly fitted or top-dose-only effect, or another doubt; inactive = no such curve, though single readings can be large or run the other way; cell line not stated here;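 note: phosphodiesterase inhibitor Ro 20-1724 added with compounds to block cAMP breakdown; potency is the fitted concentration of half-maximal effect; nearly all actives have a fitted effect of over 60% in size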
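Cells in DMEM/10% FBS with G418 were pretreated with compounds in DMSO plus […] (300 uM stock) for 30 min at 37C. cAMP was measured by HTRF (cAMP-d2 plus anti-cAMP antibody-K) after 30 min at room temperature.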
RXFP1 antag: antagonists of human relaxin receptor RXFP1; actives 0.59% (n = 350,000); activity change, negative = inhibition, % at 57.5 µM; HEK293-RXFP1, relaxin-stimulated cAMP HTRF, 30 min; active compounds read low; Q9HBX9;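 active = activity change of -60% or lower, but not beyond a set lower limit; inconclusive = change between -60% and -40%, or beyond the set limit; inactive = change above -40%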; note: % is set by controls: 0 for no effect and ±100 for the full control effect
Target sequence (Q9HBX9 whole entry, looked up): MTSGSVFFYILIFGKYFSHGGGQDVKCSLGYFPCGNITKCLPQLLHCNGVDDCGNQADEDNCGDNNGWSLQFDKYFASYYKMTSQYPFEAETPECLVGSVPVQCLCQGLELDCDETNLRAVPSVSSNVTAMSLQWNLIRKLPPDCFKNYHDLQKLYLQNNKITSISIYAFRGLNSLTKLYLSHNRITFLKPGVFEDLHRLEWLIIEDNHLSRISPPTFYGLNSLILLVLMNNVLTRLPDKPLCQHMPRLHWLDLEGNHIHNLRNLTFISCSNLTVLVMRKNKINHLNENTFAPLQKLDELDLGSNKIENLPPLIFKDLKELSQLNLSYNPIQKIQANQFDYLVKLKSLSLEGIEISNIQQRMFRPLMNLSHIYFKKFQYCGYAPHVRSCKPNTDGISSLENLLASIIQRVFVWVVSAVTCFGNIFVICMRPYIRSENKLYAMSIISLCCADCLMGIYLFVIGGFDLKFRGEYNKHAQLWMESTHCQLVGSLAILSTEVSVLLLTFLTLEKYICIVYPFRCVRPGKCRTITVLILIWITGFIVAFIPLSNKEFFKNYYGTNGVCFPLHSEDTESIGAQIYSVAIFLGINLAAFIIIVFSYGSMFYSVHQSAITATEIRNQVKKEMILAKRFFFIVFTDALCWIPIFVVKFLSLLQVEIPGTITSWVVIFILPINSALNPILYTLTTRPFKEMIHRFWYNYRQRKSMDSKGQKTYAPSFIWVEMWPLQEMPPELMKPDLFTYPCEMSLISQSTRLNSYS
RXFP1 agonist: activates the human relaxin receptor RXFP1; Q9HBX9; HEK293T-RXFP1 cAMP TR-FRET, 30 min; response scale: percent of porcine relaxin response, buffer zero; Potency, µM (titrated, usually from 57.5 µM), without a hit: top-dose activation, actives largely listed as activators; actives 0.3% (n = 370,000); AID 2676; active = well fitted activation curve with a large enough effect; inconclusive = small, poorly fitted or top-dose-only effect; note: potency is the fitted concentration of half-maximal effect; % is set by controls: 0 for no effect and ±100 for the full control effect; nearly all actives have a fitted effect of over 60% in size
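HEK293 cells stably expressing RXFP1, treated 30 min at 37C with compounds plus PDE4 inhibitor Ro 20174; cAMP measured by HTRF TR-FRET. Normalized to buffer and 29 nM porcine relaxin; EC50 by Hill fit.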
gsp antagonist: antagonizes gsp, the McCune-Albright syndrome mutation; gsp-mutant cells, cAMP HTRF, 30 min; Potency, µM (titrated, usually from 76.9 µM), without a hit: at the top dose activity change, negative = inhibition, hits mostly inhibitors; actives 0.4% (n = 340,000); AID 624288; calls by dose curve; cell line not stated here;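 note: intracellular cAMP measured with PDE inhibitor Ro 20-1724 present during compound exposure; potency is the fitted concentration of half-maximal effect; % is set by controls: 0 for no effect and ±100 for the full control effect; nearly all actives have a fitted effect of over 65% in size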
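Cells, 2000/well, grown 16–24 h in DMEM 10% FBS with 0.5 mg/ml G418, then compounds plus […] (300 uM addition stock), 30 min at 37C. cAMP read by HTRF (cAMP-d2 and anti-cAMP antibody-K in lysis buffer) after 30 min RT.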
* hit, by the source's call; i = inactive; ? = inconclusive; / = no result shown; [ ] = another dose, or the depositor's remark. Shown are actives, neighbours in structure and some others; about 1.2% of the full set was active somewhere.

SMILES | Akt phos inh | gsp agonist | RXFP1 antag | RXFP1 agonist | gsp antagonist
CCOC(=O)Cn1cnc2c(cnn2-c2ccc(C)c(C)c2)c1=O | / | / | -10 | -1% | /
COc1ccc(OC)c(NC(=O)CSC2=Nc3ccccc3C3=NC(CC(=O)NCc4ccc5c(c4)OCO5)C(=O)N23)c1 (configuration not stated) | / | / | -7 | 1% | /
CCCCSCCCNC(=O)c1cn(CC)c2ccc(S(=O)(=O)N(C)C3CCCCC3)cc2c1=O | / | / | / | 1% | /
Cc1cc(=O)n2nc(N3CCCC3C(=O)Nc3ccccc3C)sc2n1 (configuration not stated) | i | 13µM* | 7 | ? | 4%
Cc1noc(C)c1CSc1nc2ccccc2nc1NS(=O)(=O)c1ccc(Cl)cc1 | i | 19% | -2 | 0% | 32µM*
O=C(NCCCCCCNC(=O)OCc1ccccc1)OCc1ccccc1 | i | 1%[15.4 µM] | 1 | / | 1%
CN(C)Cc1c(C(=O)N/N=C/c2cccc(OCc3ccccc3)c2)nnn1-c1nonc1N | i | -43% | -15 | 1% | 50µM*
O=c1c2ccccc2sn1-c1ccccc1 | -107%* | 0% | -27 | 0% | -15%
CCNC(=S)N/N=C/c1cc(C)n(-c2ccc(Cl)cc2)c1C | i | 11%[15.4 µM] | -18 | 0% | 17%
COc1ccc(S(=O)(=O)N2CCOCC2)cc1NC(=O)CSc1nnc2ccccn12 | / | / | / | 3.5µM* | /
CC(NC(=O)Nc1nnc(C(F)(F)F)s1)(C(F)(F)F)C(F)(F)F | i | ? | -8 | 2% | 6.3µM*
Cc1ccc(/C=C(\C#N)C(=O)Nc2ccc(Br)cc2)o1 | / | / | -3 | ? | /
CC(=O)N1CCN(c2ccnc3cc(Cl)ccc23)CC1 | i | -8%[15.4 µM] | 3 | 0% | -11%
Cc1ccc2nc(NC(=O)CSc3cc(C)[nH]c(=O)n3)sc2c1 | / | / | / | 18% | /
O=C(/C=C/c1ccccc1[N+](=O)[O-])c1ccccc1Br | i | -24%[15.4 µM] | -72* | 0% | /
COC(=O)c1cc(Cl)ccc1NS(=O)(=O)C(F)(F)F | / | / | 12 | / | /
CCOC(=O)c1ccc(NC(=O)c2ccc3c(c2)C(=O)N(CC2CCCO2)C3=O)cc1 (configuration not stated) | i | -19% | -33 | 0% | 32µM*
O=C1NC(=O)/C(=C\c2ccc(Oc3cnccn3)cc2)S1 | i | -1%[15.4 µM] | 1 | 1% | ?
Cc1ncc([N+](=O)[O-])n1C | / | / | 6 | / | /
O=C(CSc1ccc2nnc(-c3cccs3)n2n1)N1CCOCC1 | i | ? | / | / | 8%
CCN1C(=O)/C(=C\C(=O)c2cccs2)c2cc(Br)ccc21 | i | -20% | -66* | 2% | -4%
CCCCS/C(N)=N/N=C/c1ccccc1O | -111%* | 5% | 6 | 0% | 11%
O=C(NNc1cc(Br)c(O)c(Br)c1)c1ccccc1 | i | 5%[15.4 µM] | -96* | 0% | 0%
Cc1cc(C)c(O)c(-c2cc(C(=O)Nc3ccc(S(=O)(=O)N4CCOCC4)cc3)[nH]n2)c1 | i | 1% | -3 | 0% | 28µM*
O=C(COC(=O)CNC(=O)c1ccc(Br)o1)Nc1ccc2c(c1)OCCO2 | / | -114% | 3 | 0% | 50µM*
Cc1ccc2nc(Cl)c(C3CC(c4cccs4)=NN3S(C)(=O)=O)cc2c1 (configuration not stated) | i | 13% | 3 | -1% | -23%
Cc1ccc(CCNC(=O)c2ccc(CSCc3ccc(C)cc3)o2)cc1 | / | / | ? | -2% | /
Cc1ccc(NC(=O)C2CCN(S(=O)(=O)c3ccc4c(c3)CCCC(=O)N4)CC2)c(Cl)c1 | / | / | / | 0% | /
CCN1CCN(c2cc(-c3ccc(F)cc3)c3c(n2)CCCCCC3)CC1 | / | / | -11 | / | /
Cc1ccc2nc(Cl)c(/C=N/NC(=O)c3ccccc3O)cc2c1 | i | -11% | -11 | 1% | 35µM*
